Source: PubChem BioAssay AID1159580 (chemical genetic matrix, 2015)
The whole screen tested about 5,500 compounds, of which about 2,000 (36%) were called active. About 18% were inconclusive and are not listed. Cut-off read from the data, not from the text of the source: active = normalized growth mostly below about 0.91 (no sharp cut-off); inconclusive = no clear call, values can overlap the other calls; inactive = mostly above about 0.92. The list shows a part of the results.

Experiment: chemical genetic growth profiling, strain panel (AID 1159580);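 note: tested at 20 µM; growth read once vehicle control cultures reached saturation at 30 °C; 1 = growth at the plate median or of vehicle wells; lower values mean less growth of the strain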
Conditions: growth OD

Measured: normalized growth

COc1cc(-c2coc3cc(OC)c(OC)c(OC)c3c2=O)cc(OC)c1OC
inactive: S. cerevisiae deletion strains, locus YJR066W, strain TOR1, stronger effect = lower value 0.99 | S. cerevisiae deletion strains, locus YJR075W, strain HOC1, stronger effect = lower value 0.975 | S. cerevisiae deletion strains, locus YKL009W, strain mrt4, stronger effect = lower value 0.98 | S. cerevisiae deletion strains, locus YKL068W, stronger effect = lower value 0.988 | S. cerevisiae deletion strains, locus YKL085W, strain MDH1 (second series), stronger effect = lower value 0.973 | S. cerevisiae deletion strains, locus YKL085W, strain MDH1, stronger effect = lower value 0.973 | S. cerevisiae deletion strains, locus YKL160W, strain elf1, stronger effect = lower value 0.994 | S. cerevisiae deletion strains, locus YKR001C, strain vps1, stronger effect = lower value 1.02 | S. cerevisiae deletion strains, locus YKR026C, strain gcn3, stronger effect = lower value 0.997 | S. cerevisiae deletion strains, locus YKR091W, strain srl3, stronger effect = lower value 1 | S. cerevisiae deletion strains, locus YLL001W, strain dnm1, stronger effect = lower value 0.96 | S. cerevisiae deletion strains, locus YLL026W, stronger effect = lower value 0.996 | S. cerevisiae deletion strains, locus YLL041C, strain sdh2, stronger effect = lower value 0.996 | S. cerevisiae deletion strains, locus YLR027C, strain aat2, stronger effect = lower value 1.01 | S. cerevisiae deletion strains, locus YLR039C, strain RIC1, stronger effect = lower value 1 | S. cerevisiae deletion strains, locus YLR058C, strain SHM2, stronger effect = lower value 0.99 | S. cerevisiae deletion strains, locus YLR102C, strain apc9, stronger effect = lower value 1 | S. cerevisiae deletion strains, locus YLR113W, strain HOG1, stronger effect = lower value 0.98 | S. cerevisiae deletion strains, locus YLR221C, strain rsa3, stronger effect = lower value 0.997 | S. cerevisiae deletion strains, locus YLR258W, strain gsy2, stronger effect = lower value 0.989 | S. cerevisiae deletion strains, locus YLR262C, strain YPT6 (second series), stronger effect = lower value 0.972 | S. cerevisiae deletion strains, locus YLR262C, strain YPT6, stronger effect = lower value 1.01 | S. cerevisiae deletion strains, locus YLR268W, strain sec22, stronger effect = lower value 1.03 | S. cerevisiae deletion strains, locus YLR320W, strain mms22, stronger effect = lower value 1.01 | S. cerevisiae deletion strains, locus YLR330W, strain CHS5, stronger effect = lower value 0.998 | S. cerevisiae deletion strains, locus YLR342W, strain FKS1 (second series), stronger effect = lower value 1.08 | S. cerevisiae deletion strains, locus YLR342W, strain FKS1, stronger effect = lower value 1.01 | S. cerevisiae deletion strains, locus YLR357W, strain rsc2, stronger effect = lower value 0.953 | S. cerevisiae deletion strains, locus YLR370C, strain arc18, stronger effect = lower value 0.997 | S. cerevisiae deletion strains, locus YLR371W, strain rom2, stronger effect = lower value 1.01 | S. cerevisiae deletion strains, locus YLR384C, strain iki3, stronger effect = lower value 0.982 | S. cerevisiae deletion strains, locus YLR418C, strain cdc73, stronger effect = lower value 0.984 | S. cerevisiae deletion strains, locus YML016C, strain PPZ1, stronger effect = lower value 1 | S. cerevisiae deletion strains, locus YML032C, strain rad52, stronger effect = lower value 1.01 | S. cerevisiae deletion strains, locus YML120C, strain ndi1, stronger effect = lower value 0.997 | S. cerevisiae deletion strains, locus YML124C, strain tub3, stronger effect = lower value 0.989 | S. cerevisiae deletion strains, locus YMR058W, strain fet3, stronger effect = lower value 1.01 | S. cerevisiae deletion strains, locus YMR078C, strain ctf18, stronger effect = lower value 1.01 | S. cerevisiae deletion strains, locus YMR125W, strain sto1, stronger effect = lower value 0.992 | S. cerevisiae deletion strains, locus YMR129W, stronger effect = lower value 0.989 | S. cerevisiae deletion strains, locus YMR205C, strain PFK2, stronger effect = lower value 1.01 | S. cerevisiae deletion strains, locus YMR223W, strain ubp8, stronger effect = lower value 0.998 | S. cerevisiae deletion strains, locus YMR231W, strain pep5, stronger effect = lower value 0.987 | S. cerevisiae deletion strains, locus YMR307W, strain GAS1, stronger effect = lower value 1.13 | S. cerevisiae deletion strains, locus YNL067W, strain RPL9B, stronger effect = lower value 0.973 | S. cerevisiae deletion strains, locus YNL071W, strain lat1, stronger effect = lower value 1 | S. cerevisiae deletion strains, locus YNL183C, strain NPR1, stronger effect = lower value 0.984 | S. cerevisiae deletion strains, locus YNL209W, strain ssb2, stronger effect = lower value 1 | S. cerevisiae deletion strains, locus YNL233W, strain BNI4, stronger effect = lower value 0.982 | S. cerevisiae deletion strains, locus YNL248C, strain rpa49, stronger effect = lower value 0.983 | S. cerevisiae deletion strains, locus YNL250W, strain rad50, stronger effect = lower value 0.944 | S. cerevisiae deletion strains, locus YNL271C, strain bni1, stronger effect = lower value 0.995 | S. cerevisiae deletion strains, locus YNL298W, strain CLA4, stronger effect = lower value 0.996 | S. cerevisiae deletion strains, locus YNL307C, strain MCK1, stronger effect = lower value 1 | S. cerevisiae deletion strains, locus YNL322C, strain KRE1 (second series), stronger effect = lower value 0.998 | S. cerevisiae deletion strains, locus YNR049C, strain mso1, stronger effect = lower value 1 | S. cerevisiae deletion strains, locus YNR052C, strain pop2, stronger effect = lower value 0.977 | S. cerevisiae deletion strains, locus YOL012C, strain htz1 1.11 | S. cerevisiae deletion strains, locus YOL147C, strain pex11, stronger effect = lower value 0.998 | S. cerevisiae deletion strains, locus YOR001W, strain rrp6, stronger effect = lower value 0.997 | S. cerevisiae deletion strains, locus YOR061W, strain CKA2, stronger effect = lower value 1.01 | S. cerevisiae deletion strains, locus YOR069W, strain VPS5, stronger effect = lower value 0.989 | S. cerevisiae deletion strains, locus YOR070C, strain gyp1, stronger effect = lower value 0.991 | S. cerevisiae deletion strains, locus YOR080W, strain dia2, stronger effect = lower value 0.995 | S. cerevisiae deletion strains, locus YOR083W, strain WHI5, stronger effect = lower value 0.996 | S. cerevisiae deletion strains, locus YOR106W, strain vam3, stronger effect = lower value 0.988 | S. cerevisiae deletion strains, locus YOR136W, strain idh2, stronger effect = lower value 0.993 | S. cerevisiae deletion strains, locus YOR144C, strain elg1, stronger effect = lower value 0.997 | S. cerevisiae deletion strains, locus YOR184W, strain ser1, stronger effect = lower value 1.08 | S. cerevisiae deletion strains, locus YOR231W, strain MKK1, stronger effect = lower value 1.04 | S. cerevisiae deletion strains, locus YOR265W, strain rbl2, stronger effect = lower value 1.01 | S. cerevisiae deletion strains, locus YOR270C, strain vph1, stronger effect = lower value 1.01 | S. cerevisiae deletion strains, locus YOR290C, strain snf2, stronger effect = lower value 1.01 | S. cerevisiae deletion strains, locus YOR316C, strain cot1, stronger effect = lower value 0.99 | S. cerevisiae deletion strains, locus YPL051W, strain arl3, stronger effect = lower value 0.994 | S. cerevisiae deletion strains, locus YPL055C, strain LGE1, stronger effect = lower value 1.03 | S. cerevisiae deletion strains, locus YPL078C, strain atp4, stronger effect = lower value 0.998 | S. cerevisiae deletion strains, locus YPL106C, strain sse1, stronger effect = lower value 0.984 | S. cerevisiae deletion strains, locus YPL240C, strain hsp82, stronger effect = lower value 1 | S. cerevisiae deletion strains, locus YPL256C, strain CLN2, stronger effect = lower value 1.03 | S. cerevisiae deletion strains, locus YPR119W, strain clb2, stronger effect = lower value 0.975 | S. cerevisiae deletion strains, locus YPR141C, strain kar3, stronger effect = lower value 0.972 | S. cerevisiae deletion strains, locus YPR163C, strain tif3, stronger effect = lower value 1 | S. cerevisiae deletion strains, locus YPR167C, strain met16, stronger effect = lower value 0.995 | S. cerevisiae deletion strains, strain wtn01, stronger effect = lower value 1.03 | S. cerevisiae strains, strain wild type, stronger effect = lower value 1.02
